ELG1 genotoxic: genotoxicity induction in ELG1-luciferase HEK293T cells. HEK293T ELG1-luciferase reporter, luminescence, 16 h. Potency, µM (top dose mostly 46 µM), without a hit: at the top dose activity change, positive = activation, most hits filed as activators. 330,000 tested, 1.3% active; note: % of control where 0% means no effect; nearly all actives have a fitted effect of over 60% in size
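After overnight (16 hr) compound treatment at 37 °C, ELG1-luciferase HEK293T cells were lysed with ONE-Glo; luminescence quantified 30 min later at room temperature.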
SMN2 splice enh: increases expression of the SMN2 splice variant; HEK293 SMN2-luciferase splicing reporter, luminescence, 30-36 h; Potency, µM (titrated, usually from 46.1 µM), without a hit: top-dose activity change, positive = activation, usual class: activators; 210,000 tested, 2.8% active; note: % of control where 0% means no effect; nearly all actives have a fitted effect of over 55% in size
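qHTS luciferase splicing reporter: luminescence rises when SMN2 exon 7 is included in transfected HEK293 cells. Compound exposure lasted 30-36 h at 37C, with 4.5 mM final sodium butyrate as control, followed by a ONE-Glo read.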
Luc counter: Kinase-Glo luciferase inhibition (counter-screen) | Potency, µM (doses to about 38.3 µM), for the others: at the highest dose activity change, negative = inhibition, usual class: inhibitors | 200,000 tested, 0.28% active | Kinase-Glo luciferase, ATP luminescence, 8 min | AID 1379; note: % is set by controls: 0 for no effect and ±100 for the full control effect; nearly all actives have a fitted effect of over 60% in size
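Substrate mix (final 50 mM imidazole pH 7.2, 50 mM KCl, 7 mM MgCl2, 10 uM ATP, 0.01% Tween 20, 0.05% BSA) plus pin-tool compound, then Kinase-Glo detection mix; 8 min ambient, luminescence read.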
NPC1 prom act: activates the NPC1 promoter; Huh7 NPC1 promoter luciferase reporter, 24 h; Potency, µM (doses to about 9.22 µM), without a hit: at the highest dose activation, most hits filed as activators; 320,000 tested, 2.4% active; AID 485313; note: % of control where 0% means no effect; nearly all actives have a fitted effect of over 60% in size
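Luminescence from an NPC1 promoter-driven luciferase reporter in stably transfected Huh7 cells was measured after 24 h compound treatment at 37 °C, followed by 10 min ambient incubation with luciferase detection reagent.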
FLuc modulator: inhibits or activates purified firefly luciferase, miR-21 counter-screen | P08659 | purified FLuc, Km substrates, luminescence inhibition | Potency, µM (titrated, usually from 57.5 µM), for the others: top-dose activity change, negative = inhibition, hits mostly inhibitors | 360,000 tested, 6.9% active | AID 588342;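 note: plate controls were vehicle for no effect and reference inhibitor for full effect; nearly all actives have a fitted effect of over 55% in size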
Target sequence (P08659 whole entry, looked up): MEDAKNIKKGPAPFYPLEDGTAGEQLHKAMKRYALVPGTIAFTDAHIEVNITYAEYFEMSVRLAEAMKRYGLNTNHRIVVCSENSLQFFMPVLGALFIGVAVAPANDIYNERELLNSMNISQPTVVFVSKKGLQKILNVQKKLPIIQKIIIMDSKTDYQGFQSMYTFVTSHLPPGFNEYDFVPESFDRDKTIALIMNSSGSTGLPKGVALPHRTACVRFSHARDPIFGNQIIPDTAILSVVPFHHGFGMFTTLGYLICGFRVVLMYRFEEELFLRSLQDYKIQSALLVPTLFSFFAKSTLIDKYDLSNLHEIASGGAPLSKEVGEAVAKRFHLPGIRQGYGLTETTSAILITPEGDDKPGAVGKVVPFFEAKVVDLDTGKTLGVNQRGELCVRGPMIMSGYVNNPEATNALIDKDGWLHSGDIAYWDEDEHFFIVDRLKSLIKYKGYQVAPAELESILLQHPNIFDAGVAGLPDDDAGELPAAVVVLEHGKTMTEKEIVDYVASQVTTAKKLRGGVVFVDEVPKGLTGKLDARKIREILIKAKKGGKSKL
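Biochemical qHTS of compounds, final roughly 60 µM downward over six points, against 10 nM purified firefly luciferase using Km concentrations of substrates (10 uM D-luciferin, 10 uM ATP) in Tris acetate pH 7.5 buffer; luminescence output.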
Rab9 promoter act: Rab9 promoter activation; Huh7 Rab9 promoter-luciferase reporter, luminescence, 24 h; Potency, µM (titrated, usually from 9.22 µM), without a hit: top-dose activation, negative = inhibition, most hits filed as activators; 320,000 tested, 2.8% active; note: % of control where 0% means no effect; nearly all actives have a fitted effect of over 60% in size
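Quantitative HTS format; Huh7 Rab9-luciferase reporter cells (1500/well) receive compound 2 h post-plating, incubate 24 h at 37 °C, then get luciferase reagent for 10 min before luminescence reading.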
* hit, by the source's call; u = inconclusive; x = not tested or not shown; [ ] = remark or other dose. An excerpt weighted towards active compounds, which were near 7.3% of everything screened. Calls come from the whole dose curve; as a rule, active = well fitted curve in the direction sought with a large enough effect; inconclusive = small, poorly fitted or top-dose-only effect, or another doubt; inactive = no such curve, though single readings can be large; an effect the other way counts as inactive or inconclusive. Potency is the fitted concentration of half-maximal effect.

SMILES	ELG1 genotoxic	SMN2 splice enh	Luc counter	NPC1 prom act	FLuc modulator	Rab9 promoter act
CN(C(=O)C1=CC(c2ccc3c(c2)OCO3)=NS(=O)(=O)N1C)c1ccccc1	x	x	x	x	-6%	x
CCc1c(-c2ccccc2)nc2ccccc2c1C(=O)NCc1ccc(C)cc1	x	x	x	x	-9%	x
COc1cc2ncc3c(-c4ccccc4)nn(-c4ccc(C)cc4)c3c2cc1OC	x	x	x	x	3%	x
CN(C)CCCN(C(=O)c1sc2ccccc2c1Cl)c1nc2ccc(F)cc2s1	u	18µM*	1%	-2%	4.8µM*	-4%
Cc1nc(-c2cccc(NC(=O)Cc3ccccc3)c2)cs1	-1%	3%	-2%	-2%	u	4%
CCN(CC)c1ccc(CNc2ccc3c(c2)ncn3C(C)(C)C)cc1	0%	x	x	3%	u	12%
Cc1ccc(C(=O)Nc2ccc3c(c2)OCO3)cc1	0.46µM*	7.9µM*	-18%	0.63µM*	1.3µM*	0.56µM*
O=C(Nc1ccc(CN2CCOCC2)cc1)c1cc2ccccc2o1	12%	5.6µM*	1%	1.6µM*	3.8µM*	0.63µM*
COc1ccc(OC)c(NC(=O)CSc2nnc(NC(=O)c3ccco3)s2)c1	-3%	x	x	8%	27µM*	11%
CSCCC(NC(=O)c1ccc([N+](=O)[O-])cc1Cl)C(=O)OCC(=O)NCCCc1ccccc1 (configuration not stated)	-1%	0%	-2%	-1%	u	-4%
Cc1ccc(OCC(=O)Nc2ccc3nc(SCC(=O)N4CCOCC4)sc3c2)cc1C	x	x	x	x	1%	x
C(=N\Nc1nc2ccccc2[nH]1)/c1ccccn1	-24%	x	13µM*	u	0.34µM*	u
COc1ccccc1C(=O)Nc1nc2ccccc2[nH]1	u	x	x	u	0.019µM*	-44%
COc1ccc2nc(N3CCCCC3)c(C#N)cc2c1	u	5%	-3%	17%	3.8µM*	3.2µM*
Cc1nnc(N/N=C/c2cccc(OCc3ccc(Cl)c(Cl)c3)c2)n1N	5%	4%[1.84 µM]	-2%	21%	17µM*	u
O=C(COc1ccccc1)Nc1ccc(Cl)cc1Cl	u	x	-3%	u	6µM*	2.2µM*
CCn1cc(C(=O)NCCCOC)c(=O)c2cc(S(=O)(=O)N3CCc4ccccc4C3)ccc21	x	4%	x	x	6%	x
O=C(CN1C(=O)c2cccc([N+](=O)[O-])c2C1=O)OCC(=O)N1CCCCC1	-3%	x	x	8%	8.5µM*	21%
Cc1ccc(Nc2nc(C(N)=O)c(NC(=O)c3ccccc3Br)s2)cc1	x	x	x	x	-11%	x
CCCn1nnc(NC(=O)c2ccc(OC)cc2)n1	18µM*	u	-3%	4µM*	21µM*	u
N/C(=N\OC(=O)c1ccccc1Br)c1ccc([N+](=O)[O-])cc1	u	x	x	4µM*	5.4µM*	3.5µM*
Cc1cc(C)c2c(N)c(C(=O)Nc3nccs3)sc2n1	0.33µM*	u	-10%	u	0.34µM*	1µM*
c1ccc(-c2ccc(C3=Nn4c(nnc4-c4cc(-c5ccccc5)n[nH]4)SC3)cc2)cc1	-8%	-10%	-6%	14%	4.8µM*	-10%
O=C(N/N=C/c1ccccn1)c1cc(Br)ccc1O	u	x	x	-1%	15µM*	7%
O=[N+]([O-])c1ccc(CSc2nc3ccccc3o2)cc1	u	7.9µM*	-2%	0.63µM*	2.4µM*	0.89µM*
SMILES	ELG1 genotoxic	SMN2 splice enh	Luc counter	NPC1 prom act	FLuc modulator	Rab9 promoter act
O=C(O)c1cccc(-c2nnn(Cc3ccccc3Cl)n2)c1	u	1.6µM*	0%	0.45µM*	3µM*	0.4µM*
O=C(Cn1c(=O)oc2cc(S(=O)(=O)NC3CCCC3)ccc21)Nc1ccc(F)c(F)c1	x	16%	x	x	1%	x
NC(=O)c1ccc(NC(=O)CCCN2C(=O)NC3(CCCC3)C2=O)cc1	1%	x	x	1%	-1%	-7%
COc1cccc2c(=O)c(C(=O)NCc3cccs3)c[nH]c12	u	u	-3%	u	9.5µM*	3.5µM*
COc1cccc(/C=N/NC(=O)CCn2c3ccccc3c3ccccc32)c1	1%	2%	1%	0%	-1%	-2%
CC1CCCCN1c1nnc(NC(=O)Nc2ccccc2F)s1 (configuration not stated)	x	x	x	x	1%	x
O=C(NCCSc1ccccn1)c1ccc(Cl)cc1Cl	-10%	3.2µM*	0%	0.79µM*	u	1.1µM*
Cc1cc(=O)n2[nH]c(-c3ccc(Cl)cc3)cc2n1	13%	14µM*	-1%	u	12µM*	3.5µM*
CN(C)S(=O)(=O)c1ccc(C(=O)Nc2ccc(OCC(=O)N3CCOCC3)cc2)cc1	4%	0%	0%	2%	15µM*	9%
NC(=O)C1CCN(c2nc(-c3cc4ccccc4o3)cs2)CC1	4%	x	x	u	11µM*	u
COc1ccccc1OCCn1c(COc2cc(C)ccc2C)nc2ccccc21	x	-3%	x	x	0%	x
Cc1ccccc1Nc1nc(-c2sc(NC(=O)c3ccccc3)nc2C)cs1	0%	2%	-8%	1%	8.5µM*	-4%
Cc1cc(OCc2cc(C(=O)NC3CCC3)no2)cc(C)c1Cl	0%	x	x	-1%	1%	0%
Cc1cc(NC(=O)c2cc3ccccc3o2)cc(C)c1OCC(=O)N1CCOCC1	-16%	-4%	-3%	8%	12µM*	-4%
Cn1cccc1C(=O)NCCc1ccc(Cl)cc1	u	x	x	2.8µM*	15µM*	2.5µM*
O=C(Nc1ccccn1)c1ccc2c(c1)OCO2	u	11µM*	11µM*	3.2µM*	12µM*	1.3µM*
CCCCOc1ccc(CNC(=O)CCCN2C(=O)CSc3c2c(C)nn3-c2ccccc2)cc1	x	x	x	x	-24%	x
CSc1ccc(/C=N/Nc2nc(C)cc(=O)[nH]2)cc1	10%	23%	-18%	16%	u	26%
CCOC(=O)c1c(S(=O)(=O)N2CCCC(C(=O)N3CCN(c4cc(C)ccc4C)CC3)C2)c(C)n(C)c1C (configuration not stated)	x	x	x	x	0%	x
CCOC(=O)CCCNC(=O)N1CCc2nc(-c3ccccc3)c3c(c2C1)CO[C@@H](C)C3	x	6%[9.22 µM]	-6%[7.66 µM]	x	x	x
O=C(CCc1ccccc1)Nc1nc2c(F)cc(F)cc2s1	14%	x	x	u	17µM*	17%
COc1ccc(C)cc1NC(=S)NNC(=O)c1c(Br)cnn1C	-5%	-9%	2%	5%	27µM*	1%
CCSc1nc2c(c(=O)[nH]c(=O)n2C)n1CC(O)COc1ccc(Cl)cc1 (configuration not stated)	x	-11%	x	x	0%	x

Compound activity from PubChem.
